“And” between values parts separate entries of the source, which are not always exact repeats. Identical values can stand only once. Inconclusive results are not listed. The source made the active and inactive calls. Calls follow the shape of the dose curve; as a rule, active = well fitted curve in the direction sought with a large enough effect; inconclusive = small, poorly fitted or top-dose-only effect, or another doubt; inactive = no such curve, though single readings can be large; an effect the other way counts as inactive or inconclusive.
Biological target: Cellular tumor antigen p53 (Homo sapiens) (UniProt P04637)
Sequence (P04637 whole entry, looked up): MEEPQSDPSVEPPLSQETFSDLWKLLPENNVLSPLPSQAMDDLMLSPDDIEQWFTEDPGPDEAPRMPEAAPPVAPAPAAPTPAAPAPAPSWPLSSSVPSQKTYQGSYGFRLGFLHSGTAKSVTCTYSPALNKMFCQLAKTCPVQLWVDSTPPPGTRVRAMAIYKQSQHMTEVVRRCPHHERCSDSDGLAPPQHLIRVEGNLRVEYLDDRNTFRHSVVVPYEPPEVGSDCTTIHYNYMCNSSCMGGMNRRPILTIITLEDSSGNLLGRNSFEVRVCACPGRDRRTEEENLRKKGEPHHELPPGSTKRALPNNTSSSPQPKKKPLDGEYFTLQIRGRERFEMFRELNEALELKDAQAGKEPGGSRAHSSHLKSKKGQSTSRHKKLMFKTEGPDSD
Experiment: Primary qHTS for small molecule compounds that upregulate eGFP-tagged delta133p53alpha (in N-terminal) cells. (AID 2060322);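 also: cells pre-induced with doxycycline then dosed without doxycycline; 0% = DMSO vehicle and 100% = reference activator; nearly all actives have a fitted effect of over 75% in size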
Conditions: NCI-H358 eGFP-delta133p53alpha fluorescence, 24 h; activation: stronger effect = higher value
Summary of the method: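 NCI-H358 cells pre-induced 24 h with 10 ng/ml doxycycline for eGFP-delta133p53alpha, plated dox-free and exposed 24 h at 37C to titrated compounds. Fixed, Hoechst-stained; gated GFP peak intensity by laser scanning cytometry, normalized to DMSO (0%) and 57.5 uM 5-azacytidine (100%).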

Row | Compound | activation
1 | Oc1ccc(OCc2ccccc2)cc1 | -16.4% (inactive) and -11.2% (inactive)
2 | COc1cc2ncnc(Nc3cccc(Br)c3)c2cc1OC | 29.9% (inactive)
3 | COc1ccc(Nc2cc(-c3cnc(N)nc3)nc(N3CCOCC3)n2)cn1 | 24.5% (inactive)
4 | O=C(Nc1ccccc1Br)N[C@@H]1CCN(c2ccc(C(F)(F)F)cn2)C1 | 10.1% (inactive)
5 | CC(C)Cn1cnc2c(N)nc3ccccc3c21 | -10% (inactive) and 13.9% (inactive)
6 | COc1ccc(-c2cc(=O)c3c(O)cc(O)cc3o2)cc1O | 29.3% (inactive)
7 | COc1cccc2c1CCCC2CCCN1CCN(C2CCCCC2)CC1 (stereo unspecified) | 0.872% (inactive)

Tested on: not listed separately
Experiment: BET inhibitor-based combinations targeting novel dependencies in MECOM-rearranged (r) AML: OCI-AML3 cell line (AID 2202232); also: nearly all actives have a fitted effect of over 35% in size; also: potency is read from the fitted curve at half-maximal effect;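 as to viability (% of control): plate controls were DMSO vehicle wells for no effect and wells without cells for full effect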
Conditions: CellTiter-Glo luminescence, 48 h; Potency: OCI-AML3 viability; series mostly up to 46 µM; viability (% of control): at the top concentration
Summary of the method: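 Luminescent ATP readout (CellTiter-Glo) after 48 hr drug exposure gives viability. Curves span 11 concentrations and are normalized to DMSO and empty wells. Activity is reported as area under the curve and its Z-transform within each cell line.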

Row | Compound | Potency | viability (% of control)
8 | CC(C)(C)OC(=O)CN(Cc1ccc(Cl)cc1)Cc1ccc([N+](=O)[O-])s1 | 7.42 µM (active) | –
9 | Nc1ncnc2c1ncn2[C@@H]1O[C@H](CO)[C@@H](O)[C@@H]1O | – | 121% (inactive)
10 | COc1cccc([C@@H](C)NCCCc2ccccc2Cl)c1 | 16.6 µM (active) | –
11 | COc1cc2c(cc1Cc1cccc(Cl)c1F)c(=O)c(C(=O)O)cn2[C@H](CO)C(C)C | 16.6 µM (active) | –
12 | O=c1cc(-c2ccccc2)oc2cc(O)c(O)c(O)c12 | 7.42 µM (active) | –
13 | O=C(O)c1cn(C2CC2)c2cc(N3CCNCC3)c(F)cc2c1=O | – | 109% [at 8.46 µM] (inactive)
14 | O=[N+]([O-])c1cncn1CCN1CCOCC1 | – | 111% (inactive)
15 | CC(C)(C)c1cnc(CSc2cnc(NC(=O)C3CCNCC3)s2)o1 | 0.372 µM (active) | –
16 | COc1ccc(C=Cc2cc(OC)c(OC)c(OC)c2)cc1NC(=O)[C@H](N)CO | 0.296 µM (active) | –
